Biological target: AMP-activated protein kinase, AMPK (Homo sapiens) (UniProt P54646+O43741+P54619+Q9UGJ0+Q9Y478+Q13131+Q9UGI9)
Experiment: AMP-dependent Kinase enzyme assay. An in vitro enzyme assay that detects ADP turnover that is directly proportional to AMPK activity. This uses naive AMPK that is activated during the assay with MK-8722
Type: functional
Parameters: scale not given: direction of the effect not stated beside the values
Settings: 30 µM

SMILES | Percent Effect
Cn1cc(CN(C(=O)c2ccc3ncsc3c2)C2CC2)cn1 | 10.2%
Cc1cc(C(=O)N2C[C@@H](CN(C)CCN(C)C)[C@@H](CO)C2)nc(C)n1 | -14.8%
NC(=O)c1ccc(N2CCN(CCCc3cn[nH]c3)CC2)cc1 | -7.64%
CN(C(=O)c1ccncc1)c1nnc(C2CCOC2)s1 (stereo not given) | 12.1%
O=C(COc1ccc(-n2cccn2)nn1)N1CCCC1 | 3.54%
CC(=O)N[C@H]1CN(S(=O)(=O)N(C)Cc2ccccc2)C[C@@H]1C1CC1 | 1.32%
Cc1ccc(OCC2CCCN(c3cc(C(N)=O)ccn3)C2)cc1 (stereo not given) | 2.7%
Cc1n[nH]c(C)c1CNc1ccc(-c2nc(C3CC3)no2)cn1 | -4.61%
CNC(=O)c1cn2cc(-c3ccc(F)cc3)n(CC=C(C)C)c(=O)c2n1 | 3.81%
COc1cccc(-c2nc(CNCCc3cccnc3)cs2)c1 | -3.62%
Cc1cc(C)n(CC2CCN(CC(O)CN3CCOCC3)CC2)n1 (stereo not given) | -1.36%
COCCCC1(CO)CCCN(C(=O)c2cnc(C3CC3)nc2)C1 (stereo not given) | 2.98%
CC(C)c1cc(C(=O)N[C@@H]2CC[C@@H](Oc3ccccc3)[C@@H]2O)on1 | 16.6%
CCC(C(=O)NC1(CN2CCOCC2)CCCC1)n1cccn1 (stereo not given) | 5.49%
Cc1cccn2cc(CN3CCC(N4CCN(C)C4=O)CC3)nc12 | 0.324%
COc1ccc(NC(=O)N2CCCC(CO)C2)c(C)c1 (stereo not given) | -4.81%
Oc1cccc(CNCc2ccc(-n3cncn3)nc2)c1 | 2.63%
CN(C)c1ccc(C(=O)N(Cc2ccncc2)CC2CCCO2)nn1 (stereo not given) | -3.6%
Cc1nc(CC(C)C)cc(C(=O)N2C[C@@H](CN(C)C)[C@@H](CO)C2)n1 | -4.49%
Cc1nccn1CCN(C)C(=O)c1cn(CC2CCCCC2)nn1 | 9.45%

From ChEMBL document CHEMBL3988442, “University of Dundee, Small-Polar-MMV Screening Library” (2021)
